# Laboratory results reported in PubChem BioAssay AID1851 (National Center for Advancing Translational Sciences (NCATS), 2009).
# “And” between values parts separate entries of the source, which are not always exact repeats. Identical values can stand only once. In all, about 16,000 compounds went through this assay and about 2,600 (16%) were called active. About 20% were inconclusive and are not listed. The call rests on the fitted dose curve; in most records, active means well fitted curve in the direction sought with a large enough effect; inconclusive means small, poorly fitted or top-dose-only effect, or effect the other way; inactive means no such curve, though single readings can be large or run the other way. The list is a sample of the results.
# Molecular target: Cytochrome P450 2D6 (Homo sapiens) (UniProt P10635)
# Test: Cytochrome panel assay with activity outcomes
# Conditions: recombinant CYP, pro-luciferin dealkylation, luminescence, p450-cyp2d6; series mostly up to 57.1 µM; activity, negative = inhibition: at the top concentration
# On the % scale 0 is the no-effect control and ±100 the full control effect.
# Sequence of Cytochrome P450 2D6 (Homo sapiens) (P10635 whole entry, looked up): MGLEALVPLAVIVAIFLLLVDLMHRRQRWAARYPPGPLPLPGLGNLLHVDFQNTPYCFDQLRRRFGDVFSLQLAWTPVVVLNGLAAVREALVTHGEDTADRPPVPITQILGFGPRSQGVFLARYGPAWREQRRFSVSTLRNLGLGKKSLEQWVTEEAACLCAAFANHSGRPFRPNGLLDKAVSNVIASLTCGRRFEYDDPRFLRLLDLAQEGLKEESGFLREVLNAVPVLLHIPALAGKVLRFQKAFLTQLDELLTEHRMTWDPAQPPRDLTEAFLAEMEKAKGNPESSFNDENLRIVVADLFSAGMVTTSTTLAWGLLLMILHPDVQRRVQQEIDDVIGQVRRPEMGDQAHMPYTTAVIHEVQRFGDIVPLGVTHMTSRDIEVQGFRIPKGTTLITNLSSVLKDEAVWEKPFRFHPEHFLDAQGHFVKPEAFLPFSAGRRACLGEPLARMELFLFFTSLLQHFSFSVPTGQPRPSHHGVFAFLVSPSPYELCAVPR
Structure (SMILES),"activity, negative = inhibition",AC50
CC(C)CN(C)c1nc(N)c(C(=O)N=C(N)N)nc1Cl,–,39.8 µM (active)
CCc1sc(-c2c(C#N)c(N)nc3c2CCCCCC3)cc1[N+](=O)[O-],-11.8% (inactive),–
COc1ccc(Nc2ncc(C(=O)N3CCN(Cc4ccccc4)CC3)c3ccccc23)cc1,-6.13% (inactive),–
CCc1ccc(N(C(=O)c2csnn2)C(C(=O)NC(C)(C)C)c2ccncc2)cc1 (stereo not given),-26.1% (inactive),–
CCCNc1nc(NCC)nc(OC)n1,3.27% (inactive),–
CC(C)(C)NC(=O)C(c1ccccn1)N(C(=O)C1CSC(=O)C1)c1ccc(F)cc1 (stereo not given),-21.8% (inactive),–
C=CCn1c(SCc2ccccc2)nc2scc(-c3ccc(C)o3)c2c1=O,-9.49% (inactive),–
COc1ccc(Oc2ncc3nc(CCc4ccccc4)c(=O)n(C)c3n2)cc1,0.402% (inactive),–
CCOC(=O)N1CCC(NC(=O)C2CCN(S(=O)(=O)N3CCCC3)CC2)CC1,8.93% (inactive),–
Clc1ccccc1CNCC1CCC(CNCc2ccccc2Cl)CC1 (stereo not given),–,12.6 µM (active)
C=CCNC(=S)N/N=C/c1ccc(OCc2ccccc2)cc1,-3.46% (inactive),–
c1ccc(/C(=N/Nc2nc3ccccc3s2)c2ccccn2)cc1,-1.95% [at 11.4 µM] (inactive),–
CC1Cc2ccccc2N1C(=O)C1CCCCN1S(=O)(=O)c1ccccc1 (stereo not given),-9.53% (inactive),–
Cc1ccc(S(=O)(=O)NCc2ccccc2)cc1,0.206% (inactive),–
COc1ccc(-c2nc3cnc(Nc4cccc(OC)c4)nc3n(CCC#N)c2=O)cc1,0.405% (inactive),–
C/C(CCN1CCc2nc(-c3ccccc3)c(-c3ccccc3)cc2C1)=N\OC[C@@H](O)COCc1ccco1,7.77% [at 11.4 µM] (inactive),–
CC(=O)N1CCC2(CC1)CCN(C(=O)Nc1cccc(F)c1)CC2,–,3.16 µM (active)
COc1ccc(NC(=O)N2CC[C@@]3(CCCN(C(=O)c4ccc(OC)cc4)C3)C2)cc1,12.9% (inactive),–
Cc1sc(N/N=C/C=C/c2ccccc2)nc1-c1ccccc1,-10.8% (inactive),–
COc1ccc(NC(=O)CN2CCN(CC(=O)Nc3ccccc3Cl)CC2)cc1,-13.4% (inactive),–
COCCn1c(=O)c(-c2cccc(F)c2)nc2cncnc21,-2.96% (inactive),–
CCN1CCc2nc(NC(=O)c3ccc4c(c3)OCCO4)sc2C1,-12.3% (inactive),–

Structure (SMILES),"activity, negative = inhibition",AC50
CCCc1nnc(NC(=O)Cn2cnc3ccccc3c2=O)s1,11.7% (inactive),–
Cn1c(=O)c2c(nc(C(=N)SCC(=O)O)n2C)n(C)c1=O,1.35% [at 11.4 µM] (inactive),–
CCOC(=O)CSc1n[nH]c(-c2cccnc2)n1,20% (inactive),–
Cc1nn(C)c(Cl)c1NC(=O)OCc1ccc(F)cc1,1.19% (inactive),–
O=C(c1ccc(S(=O)(=O)N2CCCCCC2)cc1)N1CCC(CN2C(=O)c3cccc4cccc(c34)C2=O)CC1,-9.01% (inactive),–
CC(C)CC(=O)N1CCN(Cc2cccc(F)c2)CC1,–,8.91 µM (active)
COc1cccc(-c2nccc(NC3CCNCC3)n2)c1,-13.3% (inactive),–
Cc1cnc(CNc2ncncc2-c2cccc(C#N)c2)cn1,-10.4% (inactive),–
CCn1c(-c2ccoc2C)n[nH]c1=S,4.15% (inactive),–
O=C(O)CSc1ncnc2sc3c(c12)CCC3,-4.52% (inactive),–
Cc1ccc(-c2nc3ccccc3s2)cc1NC(=O)c1cc(-n2cnnc2)ccc1Cl,-3.13% (inactive),–
O=C(CCC(=O)Nc1ccccc1)NNC(=O)c1cccs1,11.3% (inactive),–
CC/C=C\CC[C@H](OC(=O)c1ccc(Br)cc1)C1=CCCCC1=O,-1.66% [at 11.4 µM] (inactive),–
Cc1sc2ccccc2[n+]1CCC(C)S(=O)(=O)[O-] (stereo not given),10.3% (inactive),–
Cn1cc(C(=O)OCC2CCN(CCNS(C)(=O)=O)CC2)c2ccccc21,-4.93% (inactive),–
CCOC(=O)N/N=C1/C[C@@H](O)[C@@H](O)[C@@H]2[C@@H]3C(=O)N(Cc4ccc5c(c4)OCO5)C(=O)[C@H]3CC[C@@H]12,6.47% [at 11.4 µM] (inactive),–
COc1ccc(C(=O)Nc2ccc(Cl)cn2)cc1Cl,–,3.55 µM (active)
Cc1c(NC(=S)N/N=C/c2ccc(O)cc2)c(=O)n(-c2ccccc2)n1C,4.58% (inactive),–
NC[C@@H](O)CSCc1ccc(Cl)cc1,–,3.16 µM (active)
Cc1cc(C(C)(C)C)cc(CNC2CCCCC2)c1O,–,0.501 µM (active)
CCc1ccc(C(=O)N2CCC(c3nc4ccccc4s3)CC2)cc1,-8.73% (inactive),–
CCCCc1ccc(-c2csc(/C(C#N)=C/c3ccc(C)o3)n2)cc1,-2.34% (inactive),–

Structure (SMILES),"activity, negative = inhibition",AC50
N#Cc1cccc(-c2cncnc2NCc2cccnc2)c1,-9.2% (inactive),–
O=C1CC(c2cccs2)c2cc3c(cc2N1)OCO3 (stereo not given),–,8.91 µM (active)
CN1CCN(c2ncc3nc(-c4cccs4)c(=O)n(Cc4cccs4)c3n2)CC1,-8.7% (inactive),–
Cc1ccc(S(=O)(=O)O[C@H]2C[C@@H](C(C)(C)C)CC[C@@H]2c2ccccc2)cc1,-9.43% [at 11.4 µM] (inactive),–
COc1ccc(CSc2nnnn2C)cc1[N+](=O)[O-],-1.53% (inactive),–
CC1=C(C(=O)OCc2ccccc2)C(c2cccnc2)c2c(n(C)c(=O)n(C)c2=O)N1 (stereo not given),-24.1% (inactive),–
CCn1c(SCc2ccc(Cl)cc2Cl)nc2nc3c(cc2c1=O)CCCC3,–,1.26 µM (active)
CCC(=O)NC(NC(=O)CC)C(Cl)Cl,6.76% (inactive),–
COc1ccc(Oc2ncc3ncc(=O)n(C[C@H]4CCCO4)c3n2)cc1,4.88% (inactive),–
O=[N+]([O-])c1ccc(CSCc2ccc(Cl)cc2)cc1,-20.5% [at 11.4 µM] (inactive),–
COc1ccc(C(=O)CN2C(=O)NC(C)(c3ccccc3)C2=O)cc1OC (stereo not given),29.8% (inactive),–
O=C(O)Cc1cc(Cl)ccc1O,16.8% [at 11.4 µM] (inactive),–
COCCNc1nc(-c2ccccc2Cl)nc2ccccc12,0.886% (inactive),–
CN(C)C(=O)c1ccc(-c2cncnc2Nc2ccccc2)cc1,-2.66% (inactive),–
CCNc1ncc2nc(-c3ccccc3)c(=O)n(Cc3cccs3)c2n1,-15.8% (inactive),–
CC(=O)Nc1ccc(C2=NN(CC#N)C(=O)SC2)cc1,-16.9% (inactive),–
C=CCn1c(=O)c(C(=O)NCCN(CC)CC)c(O)c2ccccc21,–,4.47 µM (active)
Cc1ccc(S(=O)(=O)N[C@H]2COC(=O)C/C=C\[C@@H](C)COC(=O)C/C=C\[C@@H]2C)cc1,15.5% [at 11.4 µM] (inactive) and -2.8% [at 11.4 µM] (inactive),–
COc1ccc(OCc2nnc(SCC(=O)O)n2N)cc1,0.675% (inactive),–
CCn1c(SCC(=O)c2ccc3ccccc3c2)nnc1-c1cccs1,–,14.1 µM (active)
CC[C@H]1C2=C3C(CC[C@H]4C(OCc5ccc(F)cc5C(F)(F)F)OC[C@](C)([C@@H]34)N(C(=O)OC(C)(C)C)C2)C2COC(=O)OCC21 (stereo not given in full),-12.1% (inactive),–
